High-throughput results deposited in PubChem by National Center for Advancing Translational Sciences (NCATS).
L3MBTL1 block = blocks human L3MBTL1; Potency, µM (top dose mostly 57.1 µM), for the others: at the top dose activity, negative = inhibition, actives largely listed as inhibitors; hit rate 0.66% among 230,000; AlphaScreen L3MBTL1–H3K9me1 peptide binding; Q9Y468; also: % is scaled to controls: 0 for no effect and ±100 for the full control effect; nearly all actives have a fitted effect of over 60% in size
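Read-out is AlphaScreen signal from streptavidin donor and nickel chelate acceptor beads (10 ug/mL final each) bridging L3MBTL1 (50 nM) and biotinylated K9-monomethylated H3(1-15) peptide (75 nM), after 30 min compound exposure at room temperature.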
HP1b chromo inh = HP1-beta chromodomain-methylated histone interaction inhibition; hit rate 0.56% among 390,000; Potency, µM (series often up to 114 µM), without a hit: at the top dose activity change, negative = inhibition, actives largely listed as inhibitors; AlphaScreen HP1-beta / biotin-H3K9me3 peptide binding; AID 540317; also: nearly all actives have a fitted effect of over 70% in size
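AlphaScreen: HP1-beta (50 nM) preformed 30 min with biotin-H3(1-18)K9me3 peptide (50 nM) in PBS pH 7.4, 0.01% Tween-20. Compound added for 30 min at RT, then streptavidin donor/nickel chelate acceptor beads (10 ug/mL) for 30 min.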
BAZ2B inh = inhibitors of human BAZ2B bromodomain. Q9UIF8. AlphaScreen BAZ2B-H3K14Ac peptide displacement. Potency, µM (series often up to 114 µM), for the others: at the top dose activity change, negative = inhibition, most hits filed as inhibitors. hit rate 4.4% among 360,000. AID 504333; also: % is scaled to controls: 0 for no effect and ±100 for the full control effect; nearly all actives have a fitted effect of over 60% in size
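In this displacement format the biotinylated H3(5-23) peptide acetylated at Lys14 serves as ligand at 50 nM, with BAZ2B at 50 nM in PBS pH 7.4 containing 0.01% Tween-20. Donor and acceptor beads are 10 ug/mL final.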
JMJD2A Tudor = inhibitors of human JMJD2A Tudor domain; O75164; AID 504339; AlphaScreen JMJD2A-Tudor / H3K4me3 peptide binding; hit rate 4.4% among 390,000; Potency, µM (titrated, usually from 114 µM), without a hit: at the top dose activity change, negative = inhibition, actives largely listed as inhibitors; also: % is scaled to controls: 0 for no effect and ±100 for the full control effect; nearly all actives have a fitted effect of over 50% in size
G9a block = inhibitors of human histone lysine methyltransferase G9a; Q96KQ7; G9a H3K9 monomethylation, AlphaScreen, 2 h; Potency, µM (series often up to 102 µM), inactives show at the highest dose activity, negative = inhibition, actives largely listed as inhibitors; hit rate 8.8% among 350,000; AID 504332; also: % is scaled to controls: 0 for no effect and ±100 for the full control effect; nearly all actives have a fitted effect of over 75% in size
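Step 1: enzyme (final 20 nM) with compound, 15 min RT. Step 2: substrate peptide 500 nM and SAM 20 uM, 2 h RT. Step 3: anti-H3K9me1 antibody and AlphaScreen beads, 10 min, then plate read.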
Numbers without * were called inactive; ? = inconclusive; . = not tested or not shown; ! = not confirmed by another sample; [ ] = remark or other dose. This is a sample that favours compounds with a hit; in the whole collection about 11% have one here. Calls follow the shape of the dose curve; as a rule, active = well fitted inhibition curve with a large enough effect; inconclusive = small, poorly fitted or top-dose-only effect; inactive = no such curve, though single readings can be large or run the other way. Potency is read from the fitted curve at half-maximal effect.

SMILES	L3MBTL1 block	HP1b chromo inh	BAZ2B inh	JMJD2A Tudor	G9a block
COc1ccc(C(=O)Nc2cccc(OC(=O)c3ccc(C)c(C)c3)c2)cc1	6%	50%	-36%	-13%	.
CCCCn1c(N)c(N(CC(C)C)C(=O)C2CCN(S(=O)(=O)c3ccc(C)c(C)c3)CC2)c(=O)[nH]c1=O	.	27%	-3%	-15%	.
Cc1ccc(NC(=O)CSc2nc(=O)n(CCCN(C)C)c3c2CCC3)cc1F	.	0%	-13%	-12%	-3%[59 µM]
[O-]/[N+](=C\c1ccc(OC(F)F)cc1)c1ccccc1	0%	56%	-7%	-2%	50µM*
O=C(/C=C/c1ccco1)c1cccnc1	.	0%	-33%	?	40µM*
Cc1cccc(C)c1OCCOCCN1CCN(C)CC1	-2%	25µM*!	-29%	13µM*!	-42%[59 µM]
Cn1cccc1C(NC(=O)c1ccccc1)C(Cl)(Cl)Cl (stereo not given)	.	1%	?	-26%	45µM*
Cc1ccc(C(C)C)cc1OCC(=O)Nc1ccc(N2CCCCC2)cc1	-27%	?	28µM*	?	16µM*
Cc1cc(C)n2nc(C(=O)OCC(=O)c3ccccc3Cl)nc2n1	2%	32%	-1%	-9%	?
CCCCNC(=O)C1CCC(Cn2c(=O)c3sccc3n(CC(=O)Nc3ccccc3)c2=O)CC1 (stereo not given)	.	28%	-19%	-8%	15%[59 µM]
Cc1ccc(NNC(=S)Nc2ccc(C(C)C)cc2)c(C)c1	?	22µM*	35µM*	14µM*	11µM*
CN(C(=O)c1ccc2c(c1)N(Cc1cccc(Cl)c1)C(=O)c1ccccc1S2(=O)=O)C1CCCCC1	.	11%	1%	-18%	-24%[59 µM]
CCCOc1nc(C)cc(COC)c1C(N)=O	.	25%	3%	-10%	0%
Cc1ccc(OCC(=O)N/N=C/C=C/c2ccco2)cc1	?	-5%	-28%	?	-23%[59 µM]
CCCNC(=O)C(Cc1ccc(F)cc1)NC(=O)c1ccccc1 (stereo not given)	26%	47%	-3%	-16%	7%[0.501 µM]
CCC1CCCCN1C(=O)CSc1nc(N)c(NC(=O)c2ccc(OC)c(OC)c2)c(=O)[nH]1 (stereo not given)	-1%	31%	11%	-14%	50µM*
Nc1cc2nc[nH]c2cc1N	-13%	41%	28µM*	50µM*	18µM*
CCOC(=O)CNC(=O)CSc1nc(-c2ccc(OC)cc2)ns1	3%	?	-12%	-16%	18µM*
CCCCCC(O)(CCN1CCCCC1)c1ccc(OCC)cc1 (stereo not given)	.	9%	-16%	40µM*	15%[59 µM]
CCN(CC)C(=O)c1sc2nc(N3CCOCC3)c3c(c2c1N)CCCC3	.	7%	-4%	?	8.9µM*
Cn1c(SCc2ccc(F)cc2)nnc1-c1ccccn1	-6%	30%	50µM*	?	-5%
COc1ccc(S(=O)(=O)c2c(Nc3c(C)cccc3C)sc(C(=O)c3ccc(F)cc3)c2N)cc1	.	6%[57 µM]	-31%	?	0%[59 µM]
Cc1ccc(NC(=O)C(Cc2ccccc2)n2cccc2)cc1C (stereo not given)	.	17%	-5%	-5%	3%[59 µM]
COC(=O)CSc1nc2ccc(N)cc2s1	-14%	26%	-16%	-18%	18µM*
COCCCNc1nc2c(c(=O)[nH]c(=O)n2C)n1CC(O)COc1ccc(Cl)cc1 (stereo not given)	.	19%	0%	-11%	-8%[59 µM]
SMILES	L3MBTL1 block	HP1b chromo inh	BAZ2B inh	JMJD2A Tudor	G9a block
COC(=O)c1ccc(NC(=O)CC2C(=O)N(c3ccccc3)C(=O)N2Cc2cccs2)cc1 (stereo not given)	.	46%	0%	-6%	-7%[59 µM]
Cc1nn(CC(=O)NCc2ccc(OC(C)C)cc2)c(=O)c2c(C)n(-c3ccc(Cl)cc3)nc12	.	10%[57 µM]	6%	-13%	16%[59 µM]
CCOC(=O)N1CCC(=NNc2ccc(S(N)(=O)=O)cc2[N+](=O)[O-])CC1	-15%	29%	-28%	-9%	?
COc1ccc(OCCCC(=O)N2CCCc3ccccc32)cc1	.	16%	9%	-5%	4%[12.7 µM]
Nc1nc(CN2CCN(c3ccccc3)CC2)nc(N2CCCc3ccccc32)n1	-26%	-6%	?	50µM*	50µM*
Cc1c(C(=O)O)cccc1-n1c(C)cc(/C=C(/C#N)C(=O)NCc2ccccc2)c1C	?	17%	56µM*	-16%	50µM*
CC(=O)Nc1ccc(NC(=O)C(C)OC(=O)c2ccc3[nH]c(C)c(C)c3c2)cc1 (stereo not given)	-9%	-7%	-3%	?	50µM*
COc1ccc(-c2cc(C(=O)Nc3sc4c(c3C#N)CCCC4)no2)cc1OC	.	-8%	-1%	2%	10µM*
